Test systems include SR leukemia; RPMI-8226 leukemia; OVCAR-8 ovarian; OVCAR-5 ovarian; OVCAR-4 ovarian; IGROV1 ovarian; OVCAR-3 ovarian; HS 578T breast; NCI/ADR-RES ovarian; SK-OV-3 ovarian.
Test in all cases: NCI-60 one-dose screen, 48 h (100 = growth as untreated, 0 = no growth, -100 = all killed)
What all share (settings): 10 µM unless noted

The panel holds about 83,000 compounds, 20% with a hit somewhere; the sample as a whole holds those more often.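 Plates (96-well) were seeded with cells, treated with compound at one concentration, and incubated for 48 hours before percent growth was determined.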 Unmarked numbers belong to inactive results. Active and inactive are the calls of the source. The calls were made as follows: active = growth percent below 10; inactive = the rest.

`C/C(CCC(=O)O)=N/Nc1ccc([N+](=O)[O-])cc1`: the growth in the assay with SR leukemia was 40.6%; in the assay on RPMI-8226 leukemia, 51.9%; in the assay with OVCAR-8 ovarian, 70.4%; with OVCAR-5 ovarian, 68.1%; with OVCAR-4 ovarian, 66.3%; with IGROV1 ovarian, 103%. Moreover, the growth in the assay on OVCAR-3 ovarian is 89.9%; with HS 578T breast it was 92.9%; in the assay on NCI/ADR-RES ovarian, 49.6%.
For the compound `Cc1ccc(CC(=O)O)c(C)c1`, the growth in the assay with SR leukemia was 94.1%; in the assay on RPMI-8226 leukemia, 104%; in the assay on OVCAR-8 ovarian it was 100%; in the assay on OVCAR-5 ovarian, 98.8%; with OVCAR-4 ovarian, 105%; with SK-OV-3 ovarian it was 108%. Besides, the growth is 103% in the assay on OVCAR-3 ovarian, 101% with HS 578T breast and 101% with NCI/ADR-RES ovarian.
Consider `CC(=O)c1nn(-c2ccc(C)cc2)cc1C(=O)c1cc2c(ccc3ccccc32)oc1=O`, for which the growth with SR leukemia was 84%; with RPMI-8226 leukemia, 93.5%; in the assay on OVCAR-8 ovarian, 101%; in the assay on OVCAR-5 ovarian, 102%; in the assay with OVCAR-4 ovarian, 87.3%; in the assay on SK-OV-3 ovarian it was 80.4%. The figures for the growth with OVCAR-3 ovarian, with HS 578T breast and in the assay on NCI/ADR-RES ovarian were 98.4%, 96.7% and 101%, respectively.
For `NCCCOc1cc2ccccc2cc1C(=O)Nc1ccc(Cl)cc1OC(=O)c1cc2ccccc2cc1OCCCN`, the growth in the assay on SR leukemia is -47.5% (active); with RPMI-8226 leukemia, -46.6% (active); with OVCAR-8 ovarian it was -77% (active); in the assay on OVCAR-5 ovarian, -92.7% (active); in the assay on OVCAR-4 ovarian, -74.4% (active); in the assay with SK-OV-3 ovarian, -90.8% (active). Moreover, the growth in the assay on OVCAR-3 ovarian was -99.1% (active); in the assay on HS 578T breast it was -46.8% (active); with NCI/ADR-RES ovarian it was -61.5% (active).
For `COC(=O)Nc1nc2ccc(C(=O)c3ccccc3N(C)C3COC3)cc2[nH]1`, the growth in the assay with SR leukemia was 35.6%; with RPMI-8226 leukemia, -8.33% (active); in the assay on OVCAR-8 ovarian, 34.7%; with OVCAR-5 ovarian, 57%; in the assay with OVCAR-4 ovarian, 75.8%; in the assay with IGROV1 ovarian, 58.6%. Further, the growth with OVCAR-3 ovarian is 14.6%; in the assay on HS 578T breast, 22.5%; in the assay with NCI/ADR-RES ovarian, 53.3%.
As to `O=C(O)CS(=O)c1ccc(Cl)cc1` (stereo not given), the growth in the assay on SR leukemia is 84.9%; in the assay on RPMI-8226 leukemia it was 116%; with OVCAR-8 ovarian, 99%; in the assay with OVCAR-5 ovarian it was 95.5%; in the assay on OVCAR-4 ovarian, 114%; in the assay with SK-OV-3 ovarian it was 107%. In addition, the values for the growth with OVCAR-3 ovarian and with NCI/ADR-RES ovarian were 115% and 109%, respectively.
On to `Cn1c2c(cc(S(=O)(=O)c3ccccc3)c1=O)CCc1c-2cnn1-c1ccc(Cl)cc1`, for which the growth is 52% in the assay with SR leukemia; 49.3% with RPMI-8226 leukemia; -48.4% (active) in the assay on OVCAR-8 ovarian; 26.2% in the assay on OVCAR-5 ovarian; -9.94% (active) with OVCAR-4 ovarian; 1.98% (active) in the assay on SK-OV-3 ovarian. Also, the growth was 56.4% with OVCAR-3 ovarian, -10.1% (active) in the assay on HS 578T breast and 39.3% in the assay on NCI/ADR-RES ovarian.
`COC(c1ccccc1)C(Br)C(=O)c1ccccc1` (stereo not given): the growth with SR leukemia is 79.7%; with RPMI-8226 leukemia it was 90.6%; in the assay on OVCAR-8 ovarian it was 92.1%; in the assay with OVCAR-5 ovarian, 108%; in the assay on OVCAR-4 ovarian it was 93.1%; in the assay with IGROV1 ovarian it was 96.6%. In addition, the values for the growth with OVCAR-3 ovarian, in the assay with HS 578T breast and in the assay with NCI/ADR-RES ovarian were 115%, 111% and 104%, respectively.
On to `Cc1c([C@H](C(Cl)Cl)[C@H](O)[C@H]2C[C@H](C)C(=O)O2)ccc2c1C(=O)[C@H]1[C@H]2C[C@@H](Br)[C@@]23O[C@@H](CO[C@H]2O)CC13C` (stereo not given in full), for which the growth was 11.9% in the assay on SR leukemia; 26.7% with RPMI-8226 leukemia; 5.88% (active) in the assay with OVCAR-8 ovarian; 55.6% with OVCAR-5 ovarian; 38.6% in the assay with OVCAR-4 ovarian; 36.5% in the assay on IGROV1 ovarian. The growth was -56.5% (active) in the assay on OVCAR-3 ovarian, -23.2% (active) with HS 578T breast and 30.8% with NCI/ADR-RES ovarian.
Turning to `COc1cc(-c2nn(-c3ccc(NC(=O)c4ccc(Cl)c(C(F)(F)F)c4)cc3)cc2-c2ccncc2)ccc1Cl`, the growth was 2.82% (active) in the assay with SR leukemia; -23% (active) with RPMI-8226 leukemia; 49.2% in the assay on OVCAR-8 ovarian; 55.7% in the assay with OVCAR-5 ovarian; 46.4% in the assay on OVCAR-4 ovarian; 60.5% in the assay on SK-OV-3 ovarian. For the same compound, the growth is 28.7% in the assay with OVCAR-3 ovarian, -49.7% (active) in the assay with HS 578T breast and 30.7% with NCI/ADR-RES ovarian.
`COc1cc(-c2nc3c(c(C)nc4c3nnn4-c3ccccc3)c(=O)o2)cc(OC)c1OC`: the growth in the assay with SR leukemia is 108%; in the assay on RPMI-8226 leukemia it was 105%; in the assay on OVCAR-8 ovarian, 107%; in the assay with OVCAR-5 ovarian, 103%; with OVCAR-4 ovarian it was 114%; with SK-OV-3 ovarian it was 115%. Besides, the growth with OVCAR-3 ovarian was 116%; in the assay with HS 578T breast, 103%; in the assay on NCI/ADR-RES ovarian, 115%.
Consider `Nc1nc2c(c3cnccc13)C(c1cccc(Br)c1)Cc1cnccc1-2` (stereo not given), for which the growth in the assay on SR leukemia is 17.8%; in the assay with RPMI-8226 leukemia, -2.76% (active); with OVCAR-8 ovarian it was 28.8%; with OVCAR-5 ovarian, 43.9%; in the assay on OVCAR-4 ovarian, 37.5%; with SK-OV-3 ovarian, 30.8%. The values for the growth in the assay with OVCAR-3 ovarian, in the assay with HS 578T breast and in the assay with NCI/ADR-RES ovarian were 1.08% (active), 42.3% and -4.12% (active), respectively.
Consider `CCC(C)(C)c1ccc(OCCCCCCN2CCN(c3ccc(C)c(Cl)c3)CC2)cc1`, for which the growth with SR leukemia is 71.8%; with RPMI-8226 leukemia, 59.7%; in the assay with OVCAR-8 ovarian it was 98.7%; with OVCAR-5 ovarian, 97.6%; with OVCAR-4 ovarian, 74.5%; in the assay on SK-OV-3 ovarian, 98%. In addition, the growth with OVCAR-3 ovarian was 58.3%; with NCI/ADR-RES ovarian it was 85%.

(Values after PubChem BioAssay (NCI).)
